# Screening data deposited in PubChem by National Center for Advancing Translational Sciences (NCATS).
# PTHR1 ag – qHTS for PTHR1 Agonists: Primary Screen. AID 743266, 2014. HEK293 GP2 PTHR1 cells, GloSensor cAMP luminescence, 1 h. 410,000 compounds, 0.075% hits. Potency, µM (top dose mostly 115 µM), without a hit: top-dose activation, usual class: activators. Parathyroid hormone/parathyroid hormone-related peptide receptor (Homo sapiens), Q03431; also: nearly all actives have a fitted effect of over 55% in size
# Target sequence (Q03431 whole entry, looked up): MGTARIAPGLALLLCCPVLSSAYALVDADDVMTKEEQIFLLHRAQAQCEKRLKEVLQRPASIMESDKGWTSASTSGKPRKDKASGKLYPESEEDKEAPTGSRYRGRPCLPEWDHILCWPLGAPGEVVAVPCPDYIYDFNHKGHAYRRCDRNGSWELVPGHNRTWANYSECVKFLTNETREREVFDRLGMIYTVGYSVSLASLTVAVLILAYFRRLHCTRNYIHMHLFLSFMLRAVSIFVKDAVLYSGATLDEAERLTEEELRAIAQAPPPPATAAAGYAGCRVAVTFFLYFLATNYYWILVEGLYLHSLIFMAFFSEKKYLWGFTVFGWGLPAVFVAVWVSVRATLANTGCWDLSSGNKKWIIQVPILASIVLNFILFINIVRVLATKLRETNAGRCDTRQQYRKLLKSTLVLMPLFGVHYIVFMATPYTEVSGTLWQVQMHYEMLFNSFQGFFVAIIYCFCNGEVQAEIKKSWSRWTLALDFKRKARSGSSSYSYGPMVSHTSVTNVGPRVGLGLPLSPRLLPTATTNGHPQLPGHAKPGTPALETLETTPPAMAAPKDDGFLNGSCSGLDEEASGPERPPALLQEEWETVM
#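 HEK-293-derived GP2 cells expressing PTHR1 and a GloSensor cAMP reporter, 3,000/well, plated overnight, given luciferin plus IBMX (each 0.5 mM as added) for 1 h at 37 °C, then compound for 1 h at 37 °C. Luminescence was read after 15 min at room temperature.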
# GLP1R ag – qHTS of GLP-1 Receptor Agonists | 380,000 compounds, 0.007% hits | Potency, µM (doses to about 45.6 µM), for the others: at the highest dose activation, most hits filed as activators | AID 624172, 2012 | Glucagon-like peptide 1 receptor (Homo sapiens), P43220 | HEK293 GLP-1R CRE-luciferase, luminescence, 4-6 h; cells express a hypersensitive GLP-1R form; also: % of control where 0% means no effect
# HEK293 tox – qHTS of GLP-1 Receptor Inverse Agonists: Cytotox Screen | HEK293 cAMP-luciferase reporter cells, luminescence, 24 h | Potency, µM (highest dose often 38.3 µM), for inactives: at the highest dose activity change, negative = inhibition, most hits filed as inhibitors | 410,000 compounds, 0.13% hits | AID 624418, 2012;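 also: loss of luciferase light is scored as toxicity; % is scaled to controls: 0 for no effect and ±100 for the full control effect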
#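 1536-well qHTS counterscreen of the MLSMR; 200 cells/uL, 12 h pre-incubation, 23 nL cpd, 24 h at 37 deg C 5% CO2, luciferase detection reagent, 12 min RT, luminescence. Inhibition = undesired.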
# GLP-1R inv ag – qHTS of GLP-1 Receptor Inverse Agonists (Inhibition Mode). 410,000 compounds, 1.6% hits. AID 624417, 2012. Potency, µM (top dose mostly 38.3 µM), without a hit: at the highest dose activity change, negative = inhibition, most hits filed as inhibitors. Glucagon-like peptide 1 receptor (Homo sapiens), P43220. HEK293 GLP-1R CRE-luciferase, luminescence, 24 h; GLP-1R form is constitutively active; also: % is scaled to controls: 0 for no effect and ±100 for the full control effect; nearly all actives have a fitted effect of over 55% in size
#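 Using stably transfected HEK293 (constitutively active GLP-1R, cAMP-luciferase reporter), compounds were incubated 24 hr and luciferase measured by luminescence.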
# Starred values were filed as active, the others as inactive; i = inactive; ? = inconclusive; . = not tested or not shown; [ ] = another dose, or the depositor's remark. This is a sample that favours compounds with a hit; in the whole collection about 1.7% have one here. Calls follow the shape of the dose curve; as a rule, active = well fitted curve in the direction sought with a large enough effect; inconclusive = small, poorly fitted or top-dose-only effect, or another doubt; inactive = no such curve, though single readings can be large; an effect the other way counts as inactive or inconclusive. Potency is read from the fitted curve at half-maximal effect.
SMILES,PTHR1 ag,GLP1R ag,HEK293 tox,GLP-1R inv ag
C=CCc1ccc(O)c(-c2cc(CC=C)ccc2O)c1,-58%,2%,-3%,11µM*
CC(=O)c1cc2c(cc1NC(=O)c1cnn(-c3ccc(C)cc3)c1-n1cccc1)OCO2,-4%,.,3%,10%
CCC(C)c1ccccc1NC(=O)COC(=O)c1ccc2[nH]c3c(c2c1)CCCC3 (centres undefined),-30%,-8%,8%,5.6µM*
COC(=O)c1c(-c2cccs2)csc1NC(=O)COc1ccc(C(C)C)cc1,i,.,0%,-2%
Cc1ccc(Cn2c(CNC(=O)Cc3cccc([N+](=O)[O-])c3)nc3cccnc32)cc1,-13%,.,1%,0%
C/C(CCc1ccc2c(c1)OCO2)=N\NC(=S)NC(C)C,26%,-2%,3.2µM*,?
CC1=CC(C)(C)N2C(=O)C3(N=C(N)NC(Nc4ccccc4)=N3)c3cc(C)cc1c32 (centres undefined),i,0%,?,3.5µM*
COc1ccc(NC(=O)CSc2nnnn2-c2ccccc2F)cc1,-14%,-5%,-1%,-7%
Cc1c(O)ccc2c(CN3CCN(C/C=C/c4ccccc4)CC3)cc(=O)oc12,-21%,7%,i,3.5µM*
c1ccc(-c2nc3ccccc3n2C(c2ccccc2)c2nc3ccccc3[nH]2)cc1 (centres undefined),-63%,.,-13%,-22%
COc1ccc(OC(C)C(=O)NCCC2=CCCCC2)cc1 (centres undefined),-12%,25%,-6%,11µM*
CC1CCCN(Cc2nc(Cc3ccccc3Cl)no2)C1 (centres undefined),-51%,13%,1%,10µM*
Nc1nc(NC2CC2)c2ncn([C@H]3C=C[C@@H](CO)C3)c2n1,.,-1%,.,.
O=C(Oc1cccc(C(=S)N2CCOCC2)c1)c1ccc([N+](=O)[O-])cc1,-36%,-1%,17%,-10%
Cc1nn(-c2ccccc2)c2nc(C3CC3)cc(C(=O)Nc3cccc(F)c3)c12,-15%,.,-22%,5.6µM*
Cc1ccc(O)c(N=NC2=C(O)CC(C)(C)CC2=O)c1,-3%,-3%,13µM*,?
Cc1ccc(OCCCC(=O)Nc2ccc(Cl)c(S(=O)(=O)N3CCOCC3)c2)cc1,-46%,-4%,-2%,11µM*
COc1ccc(Br)cc1/C(C)=N/NC1=NCCN1,-38%,-5%,-2%,0%
CCC1CCCCN1C(=O)COc1ccc(N(C)S(=O)(=O)c2ccc(C)cc2)cc1 (centres undefined),-4%,8%,3%,3.2µM*
FC(F)(F)c1ccc(Oc2ccc3ccccc3c2Br)nc1,-38%,10%,20%,10µM*
CN1C2CCC1CC(N(CCc1ccccc1)C(=O)c1ccc(Cl)cc1)C2 (centres undefined),-7%,-4%,-1%,10µM*
Cc1ccc(C)c(OCC(O)CN2CCc3ccccc3C2)c1C (centres undefined),-27%,19%,-1%,8.9µM*
COc1cc(C2C(C#N)=C(N)N(Nc3ccccc3)C3=C2C(=O)CC(C)(C)C3)ccc1OCc1ccccc1 (centres undefined),-18%[57.5 µM],-14%,14%,3.2µM*
CCOc1ccc(OCC)c(NC(=O)CN2CCN(c3cccc(C)c3)CC2)c1,17%[57.5 µM],24%,8%,?
CCCCCCCC/C=C\CCCCCCCCN,.,2%,.,.
SMILES,PTHR1 ag,GLP1R ag,HEK293 tox,GLP-1R inv ag
COc1ccc(NC(=O)CN(C)C(=O)c2cccc(S(=O)(=O)N3CC4(C)CC3CC(C)(C)C4)c2)cc1 (centres undefined),-25%,21%,-22%,11µM*
CN1/C(=C\C(=O)Nc2ccc(Cl)cc2)C(C)(C)c2ccccc21,-28%,17%,-26%,10µM*
CC1CN(C(=O)CCC(=O)NCc2ccccc2)c2cc(Cl)ccc2O1 (centres undefined),0%,-6%,-4%,10µM*
CCOCCCNC(=O)C(c1ccc(C)cc1)N(Cc1ccc2c(c1)OCO2)C(=O)c1ccc(NC(C)=O)cc1 (centres undefined),-28%,.,-5%,-5%
CSc1nc(-c2ccccc2)nc(N2CCN(C)CC2)c1C(C)=O,i,3%,-14%,3.2µM*
CCOc1cc(CNc2ccc3c(c2)OCCO3)cc(Br)c1OCC,-9%[57.5 µM],1%,-29%,2.2µM*
CCc1ccc(C(=O)NNc2cc(Cl)cc(Cl)c2)cc1,-19%,-1%,-24%,1µM*
O=C(OCC(F)(F)F)c1cccc(COc2ccc3ccccc3c2)c1,-14%,-29%,1%,2.2µM*
CCOC(=O)Nc1ccc2c(c1)C(=NO)c1ccccc1-2,-9%,6%,-39%,?
O=C(Nc1cccc(F)c1)c1cccnc1NCCc1ccccc1,-2%,17%,-4%,10µM*
COc1cc(/C=C2\CCC/C(=C\c3ccc(O)c(OC)c3)C2=O)ccc1O,-26%,-4%,8.9µM*,?
Cc1[nH]c2ccccc2c1/C=N/NC(=O)c1cccc([N+](=O)[O-])c1,-62%,6%,21%,-30%
Cc1ccc(NC(=O)Cn2c(=O)nc(-c3ccccc3F)c3cc(Cl)ccc32)c(Br)c1,-1%,0%,-11%,7%
Cc1cccc(N2CCN(C(=O)c3c4c(nc5ccccc35)C(=O)N(C3CCCCC3)C4)CC2)c1C,-10%,.,-3%,5%
Cc1ccc(Cl)cc1-n1ncc2c(NCCc3ccccc3)ncnc21,-42%,.,-3%,?
O=C(c1ccccc1)C(CN1CCCCC1)c1ccccc1 (centres undefined),-7%,-7%,?,2.8µM*
Cc1ccc(NC(=S)N/N=C2/CCCCc3ccccc32)cc1,i,13%,5%,3.5µM*
CN(C(=S)Oc1ccc(C(=O)Nc2ccccc2)cc1)c1ccccc1,-22%,2%,2%,8.9µM*
COc1ccc(S(=O)(=O)NCCS(=O)(=O)N2CCN(c3ccccc3F)CC2)cc1,-23%,.,-1%,?
COC(=O)c1cc(=O)n(Cc2cccs2)c(=Nc2ccc(F)cc2)s1,-4%,-5%,?,3.5µM*
COCCCNC(=S)N/N=C/c1cccc(OC)c1O,-18%,9%,?,1.1µM*
CCOC(=O)c1cc(-c2ccccc2)n(-c2cccc(C(=O)Nc3cccc(SC)c3)c2)c1C,-37%,.,-6%,3.5µM*
CCN(c1ccccc1)c1nnc(NC(=O)Nc2ccc(Br)cc2F)s1,25%,.,-2%,12%
CCOC(=O)Cn1cccc1-c1nc(-c2ccc(OC)cc2)c(-c2ccc(OC)cc2)s1,.,3%,.,.
CCOC(=O)c1nnn(-c2nonc2N)c1COc1cc(C)c(Cl)c(C)c1,i,0%,-11%,8.9µM*
CC[C@H]1OC(=O)[C@H](C)C(=O)[C@H](C)[C@@H](OC2O[C@H](C)C[C@H](N(C)C)[C@@H]2O)[C@@](C)(OC)C[C@@H](C)C(=O)[C@@H](C)C2N(CCCCn3cnc(-c4cccnc4)c3)C(=O)O[C@@]21C (some centres undefined),.,12%,.,.
